Measured values published in PubChem BioAssay AID1347433 (National Center for Advancing Translational Sciences (NCATS), 2020).
Results filed as inconclusive are left out. A number with no mark means an inactive call. The source made the active and inactive calls. The call rests on the fitted dose curve; in most records, active means well fitted curve in the direction sought with a large enough effect; inconclusive means small, poorly fitted or top-dose-only effect, or another doubt; inactive means no such curve, though single readings can be large or run the other way.

The molecules below were run against Single-stranded DNA cytosine deaminase (Homo sapiens) (UniProt Q9GZX7) (assay: Confirmatory (Round 2) qHTS assay for inhibitors of Activation Induced Cytidine Deaminase (AID): AID signals). Conditions: AID deamination FRET-based fluorescence assay with UDG, 4 h; series mostly up to 78.4 µM; activity, negative = inhibition: at the top concentration.
Sequence of Single-stranded DNA cytosine deaminase (Homo sapiens) (Q9GZX7 whole entry, looked up): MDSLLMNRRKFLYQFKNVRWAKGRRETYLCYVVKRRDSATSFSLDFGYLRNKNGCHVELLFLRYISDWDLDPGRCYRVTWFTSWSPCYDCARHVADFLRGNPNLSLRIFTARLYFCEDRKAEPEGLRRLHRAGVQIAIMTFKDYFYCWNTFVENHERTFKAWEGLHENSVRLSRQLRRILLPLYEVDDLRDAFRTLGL
Excerpt: Assay Provider (PI) Patricia Gearhart Ph.D. National Institute on Aging National Institute of Health (NIH), Bethesda, MD Assay Provider (PI) Rahul Kohli Ph.D. Perelman School of Medicine University of Pennsylvania, Philadelphia, PA Activation-Induced Deaminase (AID) is a cytosine deaminase which converts cytosine into uracil within stretches of ssDNA. The presence of uracil in DNA initiates a cascade of mutagenic DNA repair to introduce point mutations and DNA double strand breaks. Specific targeting of AID to the immunoglobulin heavy chain loci (Igh) promotes mutagenesis in the antibody variable region for somatic hypermutation (SHM) or switch regions leading to class switch recombination (CSR). However, AID also plays a role in accumulating unnecessary mutations across the genome. Mis-targeting of AID results in the initiation of tumor development and leads to greater drug resistance among cancer cells when continually expressed. To identify an AID inhibitor, a small molecule library will be screened in collaboration with NCATS core facility at NIH. To confirm biological function, inhibitors will be examined in an in vitro murine B-cell activation assay and subsequent secondary validation screens. Top molecules will be further screened to identify inhibitory efficacy against a wild type primary splenocytes assay. Using these approaches, we hope to identify a small molecule with great efficacy and low toxicity for use as a molecular probe to further characterize AID's intricacies, or even as a therapeutic. A FRET based analysis of cytosine deamination, was developed to identify potential inhibitors of AID catalytic activity. This screen has two signal output, Read 1 evaluates the AID inhibition response. The second readout (Read 2) evaluates UDG response and is uses as a counterscreen to exclude false positive inhibitors. Inhibition in AID and inactivity in the UDG signal is the desired outcome for this assay.
PROTOCOL TABLE SEQUENCE No. (e.g., 1, 2, 3, etc.); PARAMETER (e.g., Cells, Incubation, Reagent, etc.); VALUE; DESCRIPTION 1a; Reagent; 3 uL; [4/3x] 1 uM AID/2.67 U/mL UDG 1b; Reagent; 3 uL; 2 U/mL UDG 1c; Reagent; 3 uL; 1 uM AID 2a; Compound; 46 nL; Follow-up plates (0.64 uM - 10 mM) 2b; Control; 46 nL; ATA ([…] - 10 mM) 3; Time; 10 min; incubation at room temperature 4; Reagents; 1 uL; [4x] 250 nM DJC20 / 250 nM DJC23 [Substrate] 5; Time; 4 hr; incubation at room temperature 6; Reagent; 4 uL; [2x] 250 mM NaOH 7; Time; 15 sec; centrifuge at 1000 rpm 8; Time; 30 min; incubation at room temperature 9a; Detection; fluorescence (Read 1: AID); EnVision (PerkinElmer) plate reader, 540 excitation and 590 emission filters 9b; Detection; fluorescence (Read 2: UDG); EnVision (PerkinElmer) plate reader, 560 excitation and 665 emission filters NOTES (numbers refer to sequence above) 1a; Reagents were dispensed in a medium-binding black solid-bottom Greiner plates (789176F) using a BioRptr liquid dispenser. Dispense 3 uL of [4/3x] 1 uM AID (provided by Kohli lab) and [4/3x] 2 U/mL UDG (NEB M0280L) into columns 1, 2, 5 to 48. 1b; Dispense 3 uL of [4/3x] 2 U/mL UDG into column 3. 1c; Dispense 3 uL of [4/3x] 1 uM AID into column 4. 2a; Compound (7-points [uM]: 0.64; 3.2; 16; 80; 400; 2,000; 10,000; […]) double pin-transferred (Dip Factor = 2) using the Kalypsys (Wako USA) pintool equipped with a 1536 pinhead for a final concentration range of 7.32 nM - 114 uM. 2b; 10 mM Aurintricarboxylic Acid (Sigma A1895) (ATA, 8-point, n = 2, 1:2.5 dilution in column 2) double pin-transferred (Dip Factor = 2) using the Kalypsys (Wako USA) pintool equipped with a 1536 pinhead for a [final] range of 186 nM - 114 uM. 3; Room temperature incubation. 4; Dispense 1 uL of substrate mixture from the Kohli lab [4x] […] DJC20 and [4x] 250 nM DJC23 into columns 1 to 48 . 5; Room temperature incubation. 6; Dispense 4 uL of substrate mixture [2x] 250 mM NaOH into columns 1 to 48. 7; Centrifugation step to remove bubbles. […]

| SMILES | activity, negative = inhibition [%] | Potency |
| --- | --- | --- |
| CN1CCN(CCCSc2nc(-c3ccccc3)nc3cc(=O)[nH]n23)CC1 | -1.4 | – |
| O=c1cc2nc(-c3ccccc3)nc(SCCN3CCC(F)(F)CC3)n2[nH]1 | -9.2 | – |
| Cn1ccnc1CCSc1nc(-c2ccccc2)nc2cc(=O)[nH]n12 | -3.59 | – |
| O=C(O)C1=CC(=C(c2ccc(O)c(C(=O)O)c2)c2ccc(O)c(C(=O)O)c2)C=CC1=O | – | 2240 nM (active) |
| O=c1cc2nc(-c3ccccc3)nc(SCCCc3ccncc3)n2[nH]1 | -7.64 | – |
| Cc1noc(C)c1CCSc1nc(-c2ccccc2)nc2cc(=O)[nH]n12 | -15.9 | – |
| O=c1cc2nc(-c3ccccc3)nc(SCCCn3ccnc3)n2[nH]1 | -1.78 | – |
